Source: PubChem BioAssay (NCI)
The panel holds about 83,000 compounds, 20% with a hit somewhere; the sample as a whole holds those more often.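 For each line, cells grew in 96-well plates with the test compound present at a single concentration for 48 hours.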 A number with no mark means an inactive call. The source made the active and inactive calls.

The compounds below were run on NCI-H522 lung (assay: NCI-60 one-dose screen, 48 h (100 = growth as untreated, 0 = no growth, -100 = all killed)). Conditions: 10 µM unless noted.
Experimental: Growth inhibition of the NCI-H522 human Non-Small Cell Lung tumor cell line is measured as a screen for anti-cancer activity. Cells are grown in 96 well plates and exposed to the test compound for 48 hours. Compounds are tested at a single concentration, which is 10^-5 M for most compounds. The reported endpoint is percent growth (GI% or GIPRCNT), where numbers from 0 - 100% represent growth inhibition, and numbers from -100% - 0 represent cell death. For example, a value of 40 represents 60% growth inhibition. A value of 0 means no net growth occurred over the course of the experiment. A value of -40 indicates 40% of cells at the beginning of the experiment died by the end of the experiment. A value of -100 means all cells are dead at the end of the experiment.
NCI-60 Human Tumor Cell Lines Screen was performed using the standard one-dose NCI protocol, which is described in more detail at https://dtp.cancer.gov/discovery_development/nci-60/default.htm.
Compounds with GIPRCNT values below 10 were considered active. Activity score was based on GIPRCNT using the following formula: […]
Score is 0 for GIPRCNT values of 100 or above, 50 for GIPRCNT values of 0, and 100 for GIPRCNT values of -100.
Compound `CC1(C)NC2=C(C(Nc3cccnc3)N1)C(c1ccc([N+](=O)[O-])cc1)C(C(=O)c1ccc(N=[N+]=[N-])cc1)O2` (stereo not given) has a growth of 96.7%. Compound `C=C(C)[C@@H]1CC[C@]2(C(=O)NNC(=O)c3cccnc3)CC[C@]3(C)[C@H](CC[C@@H]4[C@@]5(C)CCCNC(C)(C)[C@@H]5CC[C@]43C)[C@@H]12` has a growth of 99.4%. `Cc1cc(N2CCCCC2)nc(N(CCCNc2ccnc3cc(Cl)ccc23)Cc2ccco2)n1` was tested, and the growth was 49.9%. In the case of `O=c1[nH]c(=S)[nH]c2nc[nH]c12`, the growth is reported as 100%. `C[C@@H](C(=O)O)c1ccc2c3cc(Cl)ccc3n(Cc3cc(=O)oc4ccc(Cl)cc34)c2c1` showed a growth of 90.7%. Work on `Cn1c(=O)c2c(ncn2CCC(=O)Nc2ccc(F)cc2)n(C)c1=O` yielded a growth of 90.3%. `C=C(C)[C@@H]1CC[C@]2(C(=O)OC)CC[C@]3(C)[C@H](CC[C@@H]4[C@@](C)(CC/C(N)=N/O)[C@H](C(=C)C)CC[C@]43C)[C@@H]12` showed a growth of 95.4%. For `Cc1nc([P+](c2ccccc2)(c2ccccc2)c2ccccc2)c(Sc2sc(-c3ccccc3)nc2[P+](c2ccccc2)(c2ccccc2)c2ccccc2)o1`, the growth was 3.53% (active). For `COC(=O)[C@]12CC[C@@H](C)[C@H](C)[C@@H]1C1=CC[C@@H]3[C@@]4(C)C[C@@H](O)[C@H](O)[C@@](C)(CO)C4=CC[C@@]3(C)[C@]1(C)CC2`, the growth was -2.22% (active). For `Cc1ccsc1-c1ccc2c(c1)COC2(CCCN(C)C)c1ccc(F)cc1` (stereo not given), the growth was 55.1%. For `C/C(=N\Nc1cc(C)c2ccccc2n1)c1ccccn1`, the growth was -25.7% (active). `O=C(O)/C(=C/c1ccc(O)cc1)c1ccccc1` was tested, and the growth was 95%. `CCOC(=O)C/C(=C\c1ccccc1)C(C)=O` showed a growth of 76.7%. In the case of `N#CCCCCCn1c2ccccc2c2c3[nH]c(=O)[nH]c(=O)c3c3c4ccccc4n(CCCCCC#N)c3c21`, the growth is reported as 44.9%. In the case of `C=C1CC[C@@H](C(=O)OC)Cc2nc(C)ccc21`, the growth is reported as 86.4%. With `COC(=O)[C@]12CC[C@@H](C(C)=O)[C@@H]1[C@H]1CC[C@@H]3[C@@]4(C)C/C(=C/c5cccnc5)C(=O)C(C)(C)[C@@H]4CC[C@@]3(C)[C@]1(C)CC2` the growth was 47.5%. `Cc1cc(Nc2ccc(F)cc2)nc(N2CCN(c3ccnc4cc(Cl)ccc34)CC2)n1` gave a growth of 17.4%. `Cc1cc(C)c(NC(=O)c2sc3nc4c(cc3c2N)CCCC4)c(C)c1` was tested, and the growth was 4.49% (active). Compound `Nc1c(C(=O)Nc2cccc3ccccc23)sc2nc3c(cc12)CCCC3` has a growth of 11.7%. In the case of `COC(=O)[C@]12CC[C@@H](C)[C@H](C)[C@@H]1C1=CC(=O)[C@@H]3[C@@]4(C)C[C@@H](O)[C@H](O)[C@@]5(C)COC(=C45)C[C@@]3(C)[C@]1(C)CC2`, the growth is reported as 51%. Compound `CC1(C)CC[C@]2(C(=O)Nc3ccccn3)CC[C@]3(C)C(=CC[C@@H]4[C@@]5(C)C/C(=C/c6ccncc6)C(=O)C(C)(C)[C@@H]5CC[C@]43C)[C@@H]2C1` has a growth of 40.1%. For `Cc1ccc(-c2nc([P+](c3ccccc3)(c3ccccc3)c3ccccc3)c(N3C[C@H]4C[C@H](C3)c3cccc(=O)n3C4)o2)cc1`, the growth was 74.3%. With `O=S(=O)(NCCNc1cc(-c2cn(-c3ccccc3)nc2-c2cccc(O)c2)ccn1)c1ccccc1` the growth was 42.3%. `c1cnc2[nH]cc(-c3csc(-c4cn(CCCN5CCCCC5)c5ccccc45)n3)c2c1` showed a growth of 79.2%. Work on `NCCn1cc(-c2nc(-c3c[nH]c4ncccc34)cs2)c2cc(F)ccc21` yielded a growth of 90.7%. `CC(C)(C)n1cc(-c2ccnc(NCCCNS(=O)(=O)c3ccc(Cl)cc3)c2)c(-c2cccc(F)c2)n1` gave a growth of 84.2%. `C#CCC(C)(O)/C=C/C1=C(C)CCCC1(C)C` (stereo not given) gave a growth of 75.5%. In the case of `CN(C)c1ccc(N=C2C=CC(=O)C=C2)cc1`, the growth is reported as 72%. Compound `CC/C(=N/NC(N)=O)c1ccccc1` has a growth of 99.5%. In the case of `N#C/C(=C\c1ccc(-c2cccc(C(F)(F)F)c2)o1)c1nc(-c2ccco2)cs1`, the growth is reported as 90%. For `Nc1nc2c(c(=O)[nH]1)C(c1ccc3c(c1)OCO3)C=C(C(=O)O)N2` (stereo not given), the growth was 106%. Work on `COc1ccc(-c2cc(-c3c(C)oc4cc5occc5c(OC)c4c3=O)nc(N)c2C#N)cc1OC` yielded a growth of 47.1%. Work on `N#CC1c2ccccc2-c2ccccc2N1C(=O)c1ccccc1` (stereo not given) yielded a growth of 14.5%. With `CC1(C)C(=O)/C(=C\c2ccccn2)C[C@]2(C)[C@H]3CC[C@@H]4[C@@H](C(=O)/C=C/c5ccccn5)CC[C@@]4(C)[C@]3(C)CC[C@@H]12` the growth was -23.3% (active). For `Cc1nn(-c2ccc(Cl)cc2)c(=O)n1CCn1cnc2ccccc21`, the growth was 85.3%. Work on `COc1cccc(-c2nn(-c3ccccc3)cc2-c2ccnc(NCCCO)c2)c1` yielded a growth of 18%. Compound `O=C(O[C@@H]1Cc2c(O)cc(O)cc2O[C@@H]1c1cc(O)c(O)c(O)c1)c1cc(O)c2c(c1)OCO2` has a growth of 83.3%. Compound `Cn1c2c(Cl)c(Cl)ccc2c2c(C#N)c[nH]c(=O)c21` has a growth of 95.5%. Compound `CC(C)=CCC/C(C)=C/CC/C(C)=C/CC/C(C)=C/CSC[C@H](NC(=O)CCCCCN1CCN(C)CC1)C(=O)NC1CCCCC1` has a growth of 85%. With `O=C(NO)c1ccc(Cn2c(=O)n(-c3ccccc3)c(=O)c3ccccc32)cc1` the growth was -21.7% (active).
